Consider 16 compounds from PubChem BioAssay (NCATS).

Test [1] addresses Cellular tumor antigen p53 (Homo sapiens) (UniProt P04637). Nature of the test: Primary qHTS for small molecule compounds that upregulate eGFP-tagged delta133p53alpha (in N-terminal) cells. (AID 2060322). Further: nearly all actives have a fitted effect of over 75% in size. Further: potency means the concentration at half of the fitted maximal effect.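 On activation: series mostly up to about 56 µM; 0% = DMSO vehicle and 100% = reference activator.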 As to conditions: NCI-H358 eGFP-delta133p53alpha fluorescence, 24 h; activation: hits give high values. The method, boiled down:
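NCI-H358 cells pre-induced 24 h with 10 ng/ml doxycycline to express N-terminal eGFP-delta133p53alpha, then dosed 24 h at 37C without doxycycline; fixed, Hoechst-stained, GFP intensity by laser scanning cytometry, normalized to DMSO (0%) and 57.5 uM 5-azacytidine (100%).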

Test [2] deals with Aldehyde dehydrogenase, mitochondrial (Homo sapiens) (UniProt P05091). The test can be described thus: qHTS for Inhibitors of the Aldehyde Dehydrogenase Family (ALDH2) Primary screen (AID 2061308).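 Further: plate controls were vehicle for no effect and reference inhibitor for full effect; nearly all actives have a fitted effect of over 55% in size.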 A general note: In qHTS, concentration-response curves come from the screen itself.
The target in test [3] is Retinaldehyde dehydrogenase 3 (Homo sapiens) (UniProt P47895). The test can be described thus: qHTS for Inhibitors of the Aldehyde Dehydrogenase Family (ALDH1A3) Validation screen (AID 2061312). Further: on the % scale 0 is the no-effect control and ±100 the full control effect; nearly all actives have a fitted effect of over 45% in size.
For test [4] the target is unchanged. The test can be described thus: qHTS for Inhibitors of the Aldehyde Dehydrogenase Family (ALDH1A3) Primary screen (AID 2061315).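 Further: plate controls were DMSO vehicle for no effect and reference inhibitor for full effect.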
Test [5] in a line: BET inhibitor-based combinations targeting novel dependencies in MECOM-rearranged (r) AML: SET-2 cell line (AID 2202231). Further: nearly all actives have a fitted effect of over 35% in size. Further: potency means the concentration at half of the fitted maximal effect.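 On viability: plate controls were DMSO treated cells for no effect and wells without cells for full effect.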 Particulars: SET-2 AML cells viability, CellTiter-Glo luminescence, 48 h; viability: hits give low values, concentration not given here. Summed up:
(§1)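 AML cell lines seeded at 500 cells/well, treated with 11-point dose curves for 48 h. Viability by CellTiter-Glo luminescence, normalised to DMSO and empty wells; activity expressed as AUC and per-cell-line Z-transformed AUC.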
On the technique in general: ATP-based viability assays read luminescence as a measure of living cells.

The nature of test [6]: BET inhibitor-based combinations targeting novel dependencies in MECOM-rearranged (r) AML: OCI-AML3 cell line (AID 2202232). Further: nearly all actives have a fitted effect of over 35% in size. Further: potency means the concentration at half of the fitted maximal effect.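 On viability (% of control): series mostly up to about 46 µM; plate controls were DMSO vehicle wells for no effect and wells without cells for full effect.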 Particulars: Potency: OCI-AML3 viability. Summed up:
as §1

A short description of test [7]: BET inhibitor-based combinations targeting novel dependencies in MECOM-rearranged (r) AML: HNT-34 cell line (AID 2202234). Further: nearly all actives have a fitted effect of over 35% in size. Further: potency means the concentration at half of the fitted maximal effect.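 On viability (% of control): plate controls were vehicle wells for no effect and cell-free wells for full effect.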 The method, boiled down:
(§2)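 Cells at 500/well were exposed for 48 hr to MIPE v5.0 drugs as 11-point dose curves. Viability was read by CellTiter-Glo luminescence and normalized to DMSO and empty-well controls. Activity was expressed as AUC and per-cell-line Z-AUC.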

The nature of test [8]: BET inhibitor-based combinations targeting novel dependencies in MECOM-rearranged (r) AML: UCSD-AML1 cell line (AID 2202235). Further: nearly all actives have a fitted effect of over 40% in size. Further: potency means the concentration at half of the fitted maximal effect.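 On viability (% of control): series mostly up to about 46 µM; plate controls were DMSO vehicle wells for no effect and blank wells for full effect.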 Summed up:
as §2

A short description of test [9]: BET inhibitor-based combinations targeting novel dependencies in MECOM-rearranged (r) AML: AML-191 cell line (AID 2202236; further: nearly all actives have a fitted effect of over 35% in size; further: potency means the concentration at half of the fitted maximal effect;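 on viability (% of control): plate controls were vehicle wells for no effect and wells without cells for full effect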). Summed up:
as §1

Test [10] is described as follows: BET inhibitor-based combinations targeting novel dependencies in MECOM-rearranged (r) AML: AML-194 cell line (AID 2202237;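 further: plate controls were vehicle wells for no effect and wells without cells for full effect; nearly all actives have a fitted effect of over 40% in size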). Summed up: as §1
A short description of test [11]: BET inhibitor-based combinations targeting novel dependencies in MECOM-rearranged (r) AML: MV-4-11 cell line (AID 2202233). Further: nearly all actives have a fitted effect of over 45% in size. Further: potency means the concentration at half of the fitted maximal effect. The method, boiled down: as §2

Each structure is given as a SMILES string. Values joined by “and” are separate entries in the source; they are usually repeats but may differ in a detail not shown here. Identical values can stand only once. Results filed as inconclusive are left out. A number with no mark means an inactive call. Active and inactive are the calls of the source. The call rests on the fitted dose curve; in most records, active means well fitted curve in the direction sought with a large enough effect; inconclusive means small, poorly fitted or top-dose-only effect, or another doubt; inactive means no such curve, though single readings can be large; an effect the other way counts as inactive or inconclusive.

Broadly, the viability is a read-out of living cells in per cent, often relative to untreated cells.

Chain of Cellular tumor antigen p53 (Homo sapiens) (P04637 whole entry, looked up): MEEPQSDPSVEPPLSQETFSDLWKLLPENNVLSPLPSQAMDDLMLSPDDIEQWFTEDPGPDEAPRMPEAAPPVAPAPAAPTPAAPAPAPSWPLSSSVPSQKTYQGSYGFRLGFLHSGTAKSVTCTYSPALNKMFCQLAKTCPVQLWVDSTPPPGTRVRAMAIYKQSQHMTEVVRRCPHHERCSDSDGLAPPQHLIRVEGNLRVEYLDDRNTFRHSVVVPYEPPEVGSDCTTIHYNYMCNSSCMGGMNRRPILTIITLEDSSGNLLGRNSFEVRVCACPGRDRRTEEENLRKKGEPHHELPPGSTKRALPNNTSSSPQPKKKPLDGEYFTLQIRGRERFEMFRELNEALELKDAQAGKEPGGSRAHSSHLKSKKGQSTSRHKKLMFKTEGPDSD

Consider `Cc1nnc(C(C)C)n1C1CC2CCC(C1)N2CC[C@H](NC(=O)C1CCC(F)(F)CC1)c1ccccc1` (some centres not stated), for which the activation in [1] was -6.68%. For the same compound, the Potency entry in test [2], in test [3], in [4], in test [6], in [7] and in test [8] was “inactive” in each case. The Potency entry in test [9] and in test [10] was “inactive” in each case. Besides, the viability in test [5] is 113%.
`CCO[C@@H]1OC(=O)C[C@@H]1NC(=O)[C@@H]1CCCN1C(=O)[C@@H](NC(=O)c1ccc(N)c(Cl)c1)C(C)(C)C`: in [1], the activation was -7.64%. Moreover, the Potency result in test [2], in test [3], in test [4], in test [11], in test [7] and in test [8] was “inactive” in each case. Also, in [10], the Potency entry is “inactive”. Further, in test [5], the viability was 112%.
As for `CCOCc1nc2c(N)nc3ccccc3c2n1CC(C)(C)O`, in test [1], the activation was 4.77%. The Potency entry in test [2], in test [3], in test [4], in test [6], in [7] and in [8] was “inactive” each time. Also, the Potency result in [9] and in test [10] was “inactive” each time. Besides, the viability in test [5] is 108%.
As for `CCCCNc1ncc(-c2ccc(CN3CCOCC3)cn2)c(NC2CCC(O)CC2)n1` (configuration not stated), the activation in test [1] is -4.77%. The Potency result in test [2], in [3] and in test [4] was “inactive” in each case. For the same compound, the viability in test [5] is 114%. Also, the Potency in test [11] was 0.144 µM (active); in test [8], 8.11 µM (active).
Consider `COc1ccc2cc(OCC3(C(=O)O)CN(C(=O)c4ccc(F)cc4)C3)ccc2c1`, for which the activation in [1] is 2.86%. Further, the Potency result in test [2], in [3], in test [4], in test [6], in test [7] and in [8] was “inactive” in each case. Besides, the Potency result in test [9] and in test [10] was “inactive” in each case. The viability in [5] is 113%.
`CCCN1CCN(c2ccc(C(=O)NC3(C(=O)NCC#N)CCCCC3)cc2)CC1`: the activation in [1] is -6.68%. For the same compound, the Potency entry in test [2], in [3], in test [4], in test [11], in [7] and in test [8] was “inactive” throughout. Moreover, in [9], the Potency result was “inactive”. In test [5], the viability was 102%.
`Cc1cc(OCc2nnc(SC3CCCC3)n2-c2cccnc2)ccc1-c1ccc(S(C)(=O)=O)cc1`: the Potency in [1] is 6.75 µM (active); in [5], 6.61 µM (active); in [6], 3.72 µM (active); in test [9], 8.33 µM (active). Besides, the Potency result in test [2], in test [3] and in [4] was “inactive” throughout.
In the case of `Fc1ccc(CNc2ncnc3ccc(F)cc23)cc1`, the activation in test [1] was -0.393% and 5.25%. Moreover, the Potency entry in test [2], in [3], in test [4], in test [8] and in test [10] was “inactive” each time. In addition, the values for the Potency in test [5], in test [11] and in test [7] were 2.63 µM (active), 5.9 µM (active) and 16.6 µM (active), respectively.
In the case of `CCN(CCO)CCCC(C)Nc1ccnc2cc(Cl)ccc12` (configuration not stated), the activation in test [1] was 3.35% and 25.7% and 0.955%. Besides, the activity change, negative = inhibition in test [2] was 2.52% [at 5.59 µM]; in [3], 6.92% [at 9.14 µM]; in test [4], 5.26% [at 5.59 µM]. Also, in [5], the viability was 104%. Moreover, the viability (% of control) in test [6] is 48.6% [at 5.12 µM]; in test [8] it was 97.7% [at 5.12 µM]; in [9] it was 74.5% [at 5.12 µM]; in [10] it was 88% [at 5.12 µM].
For the compound `CNC(=O)c1ccc(N2C(=S)N(c3cnc(C#N)c(C(F)(F)F)c3)C(=O)C23CCC3)cc1F`, the activation in test [1] was -16.4% and 8.59%. In addition, the Potency result in test [2], in test [3], in [4], in test [11], in [7] and in test [8] was “inactive” throughout. Further, the Potency entry in [9] and in test [10] was “inactive” in each case. Moreover, the viability in test [5] was 98%.
Turning to `CS(=O)(=O)c1ccc(-c2nnc(/C=C/c3nnc(-c4ccc(C#N)cc4)o3)n2-c2ccccc2Cl)nc1`, the activation in test [1] is -4.77%. In addition, the Potency result in [2], in test [3], in test [4], in test [7], in test [8] and in [10] was “inactive” each time. The viability in test [5] is 111%. The Potency in test [11] was 10.5 µM (active).
As for `CN1CCC(COc2cnc(-c3cccc(Cn4nc(-c5cccc(C#N)c5)ccc4=O)c3)nc2)CC1`, the activation in test [1] was -3.12% and 9.55%. The Potency entry in [2], in test [3], in test [4], in test [7] and in test [8] was “inactive” in each case. Besides, the viability in test [5] was 115%. Further, the Potency in test [11] was 5.9 µM (active).
As to `CN(C)N(C)C(=O)[C@@]1(Cc2ccccc2)CCCN(C(=O)[C@@H](Cc2c[nH]c3ccccc23)NC(=O)C(C)(C)N)C1`, the activation in test [1] was -17.2%. Further, the Potency entry in test [2], in [3], in [4], in test [8], in test [9] and in test [10] was “inactive” throughout. Besides, the viability in test [5] was 113%. Moreover, the Potency in [7] was 16.6 µM (active).
Regarding `CNC(=O)c1ccc(-c2cnc3ncc(Cc4ccc5ncccc5c4)n3n2)cc1F`, in test [1], the activation was -4.61% and -7.16%. Also, the Potency result in test [2], in test [3], in test [4], in test [6], in test [8] and in [10] was “inactive” each time. Also, in test [5], the viability is 95.9%. Moreover, the Potency in test [7] was 18.6 µM (active).
For `CCC(CC)C(c1ccc(Nc2nc3ccccc3s2)cc1)n1cncn1` (configuration not stated), in [1], the activation was 17.2%. Also, the Potency entry in [2], in test [3], in [4] and in test [8] was “inactive” throughout. In addition, the results for the Potency in test [5], in test [6] and in test [9] were 20.9 µM (active), 11.8 µM (active) and 16.6 µM (active), respectively.
Take `O=C(O)CC1CCC(c2ccc(-c3ccc(Nc4ccc(C(F)(F)F)nc4)cn3)cc2)CC1` (configuration not stated): the activation in test [1] is -9.55%. The Potency entry in test [2], in [3], in test [4], in test [6], in test [8] and in test [9] was “inactive” each time. Besides, the Potency entry in test [10] was “inactive”. For the same compound, the viability in test [5] is 114%.
